In the supplement of paper PMC12632987:
Whole data set: some 4,500 sequences, median “median log2 fold change of GCK-ALFA target abundance (FLAG IP / Myc IP barcode read proportion)” near 0.078, cut for the lowest 2% near -0.6. This is one part of a sample in which the lowest values are shown more often than they occur.

B1: GBRAP_160_4698 (protein)
chain: TATAEKLKAFVKEEFEKAKEEIEGESREQRAVILAGTGGEILMELVEDPNATDELEDEVLAIFDDAVATLLANPNLTLEETKALIDEVEAKVLAAIDKHL
B2: GBRAP_166_4925 (protein)
chain: MIEEKVEEARKRLEEVIREGRADPSLTDGQITAAMAYEVAEMLKDIEDEEEKLAVVEEGLRLAKEEGLDPRRLATLTASLYGFSDEERERIDEITEKILA
B3: GBRAP_53_6398 (protein)
chain: AAAAIAAGLAELEALIAEVEADPTLDAADVAARAGALLKALAAAGAPEAELTALARRLAAAVAARGLGVEVSTALAATAAAAGREAVAAVFTEAAVEDLE
B4: GBRAP_128_3157 (protein)
chain: STEEVREETRRLLEEIRESDEEEAREIARELFALILTLSDEEAEAAVEVILELLPELSKEKLEILADVAREMRPEADPFKAELLAEVEVEALNEALELEE
B5: GBRAP_45_5811 (protein)
chain: SEELKETREKLEELLKKAKELAEKLKEEDPEKFTPLLELLEEAEKLLKEEPESLEAWERIEELLEEALKLALDSKKASAELLETLLEAANLALEAKELLE
B6: GBRAP_52_5842 (protein)
chain: MEEEARRLAEELVALAEAGREEELDALIEEIVETLSEEEVMLVLEELARLAAEADPETAEVIFDVADRLADAALAAGFDEMEMSLGLALVGAAVYKALQR
B7: GBRAP_184_5031 (protein)
chain: SVIERTIKADNLEELEAKLEKLKEEVKGSKADLIVTLDIKNPTEEMIKTALKRLGEMKKNGDVSSVTVGFARLLSEELIDVALKTADEEGVKVVLPISEE
B8: GBRAP_52_6157 (protein)
chain: MEARAEAYANALIAAVKAGDEAAIRALMEEIAATLSEEEIELMMAIVAEKVAGLTPEEQERAVEAALELEDILIAAGHDENIASYNTARVAGAAYDALQA
B9: GBRAP_52_6039 (protein)
chain: MEEEMRRKAEEIVELVKAGRRAEAEARIRELVATWSEEELELLGEELARLAREAEPEDLDAVMEAALMLADALEAAGYDPAFADDLLARVAAAAVENLQR
B10: GBRAP_14_3840 (protein)
chain: REEVRRLLLEAVERAVEEVRKFAPEEARERVEALREVLRRAVDEGLETGDLEEAERRLVEVAEAAVRELFADLPPEERGALVAVAVDELVEGFEELEERL
B11: GBRAP_80_6763 (protein)
chain: MMEELEEALEELSELLPELAEELRATVEALLELGVPVEDLLRLLKALVELAKLDKEKAEAILREFIAEVNEAIARGDLEEARALVIDAESDALLEVEELE
B12: GBRAP_125_3054 (protein)
chain: NLEEAIEALAELGKILGLSEEEVEELRKLAEKYGVKGTLYALLLAEGEEELAELVAKLTEEEVIEVLKRLLEYIKSHPNITKEEALEKLKELAEEALAKK
B13: GBRAP_117_2592 (protein)
chain: SATREAARAKIRATVAEVEALFKELAGLSPEEQAEALAAMRERVKAVLREVIEELGEEEAEELLDEALLDTDAETYFFLESVREDTLEELEEEEEEEERE
B14: GBRAP_52_6014 (protein)
chain: MRERLRAFVDEVLALVRAGKEEEARALIEELVASLNEEEIELLIDVLAERAAAARPEDQEAVWRLAEMLAEALEEAGVDEALADDLLARVAAALYAAEQA
B15: GBRAP_83_6975 (protein)
chain: AEEIVVAAPADRVEEAVEIAIDLAKEEGKKVTLEILTTPEQRERVLEAVERLLKEVPNIEIVVVLRGATKEEAEELEKELKEIAKELGVNADIEVLIEEP
B16: GBRAP_26_5452 (protein)
chain: MEEKLEALRDRLVELADELLDPETAALLKVEVDNIVALAELELEEANGDLEKELAVVEEMLEDLEEALDDLEVPEEVKEKLLEAAREAAEEIKEYLKKKS
B17: GBRAP_26_5451 (protein)
chain: MEELLERFRERLERAADELLDPETAALLKVAVDDIIALAELELEEANGDLEKELEIVEEMLEDLEEELEDLEVPEEVREKLLEIAREEAEEIKKALKEER
B18: GBRAP_52_5986 (protein)
chain: MKEEAKKIAEELVKLMLEGKEEEAEKLMKEIAENKSQEFILMVMEELAKMAKTATPEEVDAIVDTALMLGDIALEAGFDEAEIDDAEARVAAAAVENLKK
B19: GBRAP_64_6489 (protein)
chain: MEEIEESLEELLKLVEELLEAVKDLSEELQKKVEEVKRLVEEAKTASLEERLDLTVEAAKLLNEILKNPELTEEQKELAGLALDKASELAWLLFEAEEEE

What follows are binders tested against GABARAP, O95166 (assay: median log2 fold change of GCK-ALFA target abundance (FLAG IP / Myc IP barcode read proportion) (log2 ratio); each designed protein is fused to an ALFA-tag nanobody in HEK293 cells to bring the named protein to FLAG-tagged glucokinase (GCK); Myc marks an untargeted standard; higher = target protein stabilised (more abundant)). Conditions: target protein: 3xFLAG-MCP-GCK-ALFA reporter; HEK293 landing pad (RPLP).
Sequence of GABARAP, O95166 (O95166 whole entry, the tested form may be a part): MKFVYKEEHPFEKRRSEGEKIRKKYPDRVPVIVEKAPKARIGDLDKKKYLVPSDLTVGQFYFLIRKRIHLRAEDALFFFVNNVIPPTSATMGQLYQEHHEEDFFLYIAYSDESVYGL
In short: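 An ALFA-nanobody-fused binder library was recombined into HEK293 landing-pad cells and induced with 2 μg mL^−1 doxycycline. Cells were transfected with a plasmid expressing a FLAG-tagged target and a Myc-tagged standard. After 48 h, lysates underwent anti-FLAG and anti-Myc immunoprecipitation, and circular RNA barcodes were reverse transcribed, amplified and sequenced. Target abundance is the per-binder median log2 ratio of FLAG to Myc barcode read proportions. Barcodes needed ≥10^−7 proportion in both replicates, binders ≥3 barcodes per replicate, and a 10^−6 pseudocount was added; the two replicates were pooled.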

Binder	median log2 fold change
B1	-0.69
B2	0.302
B3	0.254
B4	0.00897
B5	0.129
B6	-0.837
B7	0.0419
B8	-0.262
B9	-0.911
B10	0.0661
B11	0.0537
B12	-1.42
B13	0.191
B14	-0.157
B15	0.0242
B16	-0.454
B17	-1.2
B18	-0.152
B19	0.0238
